Potency and affinity values are given separately. Activity calls are given as the source filed them.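 Rule for the calls: active = cell killing, with a fitted active concentration at or below twice the top valid dose tested; inconclusive = flat curve with moderate cell loss, or an unreliable fit; inactive = effect in the rising direction, plus the rest.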

The nature of this test: loss of HEK293T viability via ATP – cell-based, plate reader, dry powder, set 10, cytotoxicity control, dose response (AID 743315). Particulars: CellTiter-Glo ATP luminescence, 72 h; series mostly up to 26 µM. A general note: Cellular ATP, detected with luciferase, serves as a proxy for viable cell number.
Turning to `S=c1[nH]c2ccccc2n1CCOc1ccccc1Cl`, the result was inactive. The value for `c1ccc(OCCn2cnc3ccccc32)cc1` was “inactive”; that for `Cc1ccc(C(C)C)c(OCCn2c(=S)[nH]c3c(C)cccc32)c1` was “inactive”; that for `Cc1ccc(C(C)C)c(OCCn2c(CO)nc3ccccc32)c1` was “inactive”. The value for `Fc1cccc(OCCn2c(=S)[nH]c3ccccc32)c1` was “inactive”; that for `O=c1[nH]c2ccccc2n1CCOc1ccccc1` was “inactive”.

Consider `COc1ccc(OCCn2c(=S)[nH]c3ccccc32)cc1`, for which the molecule was classed as inactive. To `Fc1ccc(OCCn2c(=S)[nH]c3ccccc32)cc1` belongs “inactive”; to `S=c1[nH]c2cc(Cl)ccc2n1CCOc1ccccc1`, “inactive”; to `Cc1ccc(C(C)C)c(OCCn2c(=S)[nH]c3cccc(C)c32)c1`, “inactive”. To `Cc1ccc(OCCn2c(=S)[nH]c3ccccc32)c(C(C)C)c1` belongs “inactive”; to `Cc1cccc(OCCn2c(=S)[nH]c3cc(C(F)(F)F)ccc32)c1`, “inactive”; to `Fc1cccc2c1[nH]c(=S)n2CCOc1ccccc1`, “inactive”. The value for `COCc1nc2ccccc2n1CCOc1ccc(C(C)(C)C)cc1` was “inactive”. Take `Cc1ccc(C(C)C)c(OCCn2c(=S)[nH]c3ccccc32)c1`: the outcome was inactive.

In the case of `Cc1ccc(C)c(OCCn2c(=S)[nH]c3ccccc32)c1`, the molecule was called inactive. To `Cc1cccc(OCCn2c(=S)[nH]c3ccccc32)c1` belongs “inactive”.

With `S=c1[nH]c2ccccc2n1CCOc1ccccc1`, the result was inactive. To `Cc1ccc(OCCn2cnc3ccccc32)cc1` belongs “inactive”; to `Cc1cccc2[nH]c(=S)n(CCOc3ccccc3)c12`, “inactive”. The value for `Cc1ccc2c(c1)[nH]c(=S)n2CCOc1ccccc1` was “inactive”; that for `Cc1ccc(OCCn2c(=S)[nH]c3ccccc32)c(C)c1` was “inactive”; that for `CC(C)c1ccccc1NCCn1c(=S)[nH]c2ccccc21` was “inactive”. The value for `Cc1ccc(OCCn2c(=S)[nH]c3ccccc32)cc1` was “inactive”.

These data come from PubChem BioAssay AID743315 (Broad Institute, 2014).
